Data reported in publication PMC4336329 (PLoS ONE, 2015).
In all, about 310,000 compounds went through this assay and about 2,200 (0.71%) showed an effect of 50% or more. Effects have a minus sign here. Only a selection was taken, and strong results are over-represented in it overall.

target: human ether-à-go-go-related gene (hERG) potassium channel (human, UniProt Q12809); assay: primary screen, population patch clamp on CHO cells stably expressing hERG; higher = less effect of the substance
Sequence (Q12809 whole entry, looked up): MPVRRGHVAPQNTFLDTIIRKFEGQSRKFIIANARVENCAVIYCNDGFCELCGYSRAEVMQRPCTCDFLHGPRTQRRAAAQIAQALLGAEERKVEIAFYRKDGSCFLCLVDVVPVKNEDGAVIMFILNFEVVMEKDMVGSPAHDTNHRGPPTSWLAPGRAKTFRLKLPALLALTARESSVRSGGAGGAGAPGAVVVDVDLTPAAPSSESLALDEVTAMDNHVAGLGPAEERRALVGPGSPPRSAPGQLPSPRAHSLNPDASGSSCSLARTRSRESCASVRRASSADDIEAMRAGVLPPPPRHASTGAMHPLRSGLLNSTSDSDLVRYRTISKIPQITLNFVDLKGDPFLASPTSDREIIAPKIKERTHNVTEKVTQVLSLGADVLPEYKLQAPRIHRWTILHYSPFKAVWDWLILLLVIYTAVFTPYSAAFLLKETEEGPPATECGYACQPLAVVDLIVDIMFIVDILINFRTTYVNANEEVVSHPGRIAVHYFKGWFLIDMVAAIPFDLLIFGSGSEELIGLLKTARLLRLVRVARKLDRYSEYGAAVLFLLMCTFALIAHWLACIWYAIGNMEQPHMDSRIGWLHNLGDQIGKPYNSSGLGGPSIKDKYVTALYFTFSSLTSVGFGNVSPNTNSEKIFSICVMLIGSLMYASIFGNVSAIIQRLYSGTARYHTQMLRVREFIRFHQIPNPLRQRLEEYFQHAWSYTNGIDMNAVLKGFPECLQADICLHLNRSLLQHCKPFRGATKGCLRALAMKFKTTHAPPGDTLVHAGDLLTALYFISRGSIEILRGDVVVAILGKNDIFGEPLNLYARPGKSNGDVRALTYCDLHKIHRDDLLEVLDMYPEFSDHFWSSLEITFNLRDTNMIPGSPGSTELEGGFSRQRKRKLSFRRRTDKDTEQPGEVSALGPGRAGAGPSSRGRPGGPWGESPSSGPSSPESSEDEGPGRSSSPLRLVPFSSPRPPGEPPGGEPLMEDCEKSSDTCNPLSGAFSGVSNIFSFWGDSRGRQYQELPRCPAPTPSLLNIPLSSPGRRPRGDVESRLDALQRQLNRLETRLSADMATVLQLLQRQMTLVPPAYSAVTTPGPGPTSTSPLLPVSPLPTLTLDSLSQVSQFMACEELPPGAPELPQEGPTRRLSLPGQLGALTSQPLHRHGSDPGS

| Structure (SMILES) | hERG current change (%, negative = inhibition) at 1uM [%] |
| --- | --- |
| CC(=O)Nc1cccc(C(=O)OCc2ccc([N+](=O)[O-])cc2)c1 | -13.5 |
| CC(=O)Nc1ccc(S(=O)(=O)N2CCN(c3nc(C)cc(C)n3)CC2)cc1 | 14.9 |
| CC(C)N1C(=O)S/C(=C/c2ccc3c(c2)n(C)c(=O)n3C)C1=O | -5.59 |
| CSc1ccccc1C(=O)C1CCCN(C(=O)CCc2cccnc2)C1 (stereo not shown) | 8.69 |
| C=CCc1cccc2cc(C(=O)Nc3ccc(F)cc3)c(=O)oc12 | 6.28 |
| CN1CSC2=C(C#N)C(c3cccc(OCc4ccccc4)c3)CC(=O)N2C1 (stereo not shown) | 4.22 |
| O=C(CN(C1CCCCC1)S(=O)(=O)c1ccccc1)NCc1cccnc1 | 5.52 |
| c1ccc(Cn2c(CNc3nc4ccccc4n3CCN3CCOCC3)nc3ccccc32)cc1 | -54.4 |
| CC(=O)CC(c1ccccc1)c1c(O)c2ccccc2oc1=O.[Na] (stereo not shown) | 15.2 |
| CCn1c(/C=C/Nc2ccccc2)[n+](CC)c2ccc(Cl)cc21.[I-] | -82.8 |
| CC(C)CCN1CCN(Cc2nc3ccccc3s2)CC1CCO (stereo not shown) | -8.09 |
| COc1cccc(NC(=O)CN2CCN(S(=O)(=O)c3ccc(F)cc3)CC2)c1 | 4.16 |
| O=c1nc2ccccc2c2n1CC(CN1CCN(c3ccccc3F)CC1)N2 (stereo not shown) | -20.7 |
| CC(=O)Nc1ccc(SC[C@H](CC(C)C)N2CCN(CCc3ccccc3)CCC2=O)cc1 | -26.2 |
| Cc1cc(C(=O)CN2CCN(CC(=O)Nc3cccc(F)c3)CC2)c(C)n1C1CC1 | -7.82 |
| COc1ccc(-c2nnn(Cc3nc(N)nc(N4CCOCC4)n3)n2)cc1OC | 3.65 |
| O=C1C=C(N2CCCCC2)C2(CCCCC2)O1 | 10.8 |
| Cc1c(Cl)cccc1Nc1nc(N)nc(CSC(=S)N2CCOCC2)n1 | 8.31 |
| CCc1[nH]nc2c1C1(C(=O)N(Cc3ccccc3)c3ccccc31)C(C#N)=C(N)O2 (stereo not shown) | 15.5 |
| O=Cc1ccc(-n2nncc2-c2ccc([N+](=O)[O-])cc2)cc1 | -12.4 |
| CC(C)(C)c1ccc(OCCCC(=O)N2CCOCC2)cc1 | -2.13 |
| CCOC(=O)c1cc2c(=O)n3ccccc3nc2n(CCCOC)c1=NC(C)=O | -15.6 |

| Structure (SMILES) | hERG current change (%, negative = inhibition) at 1uM [%] |
| --- | --- |
| O=C1c2ccccc2C(=O)N1CCSc1nnc(-c2ccco2)n1Cc1ccccc1 | -51.1 |
| O=C(COc1ccccc1Cl)N1CCN(c2ccc([N+](=O)[O-])c(N3CCCCC3)c2)CC1 | 0.717 |
| COC(=O)c1ccc(CS(=O)(=O)c2ccccc2C)o1 | 2.66 |
| O=C(c1cccs1)N1CCN(c2nc3ccccc3s2)CC1 | 7.28 |
| C=CCN1C(=O)C(CC(=O)NCC)SC1=Nc1ccccc1CC (stereo not shown) | 11.7 |
| CCOC(=O)C1CCCN(C(=O)CC(c2ccccc2)c2ccccc2)C1 (stereo not shown) | -2.54 |
| CCOc1ccc(C(C)=O)cc1CN1C(=O)NC2(CCCCCCC2)C1=O | -51.8 |
| Cc1cccc(NC(=O)CN2CCN(C(=O)C3CCN(C(=O)/C=C/c4ccccc4)CC3)CC2)c1C | -56.6 |
| Brc1ccccc1OCCCCN1CCCCC1 | -1.28 |
| Cc1cccc(N2CCN(Cc3nc(-c4cccc(Cl)c4)oc3C)CC2)n1 | -7.13 |
| COc1ccc(OC)c(NC(=O)C2CCN(c3cc(-c4ccccc4)nc4ncnn34)CC2)c1 | -2.67 |
| Cc1c(C(=O)N2CCN(c3ncccn3)CC2)oc2ccc(Cl)cc12 | 2.57 |
| O=C(Nc1ccccc1)N1CCCc2ccccc21 | -28.2 |
| O=C(Nc1ccnn1C1CCN(C/C=C/c2ccccc2)CC1)c1ccccc1Cl | -92.1 |
| O=C(Nc1ccon1)C1CCN(S(=O)(=O)c2cccs2)CC1 | -4.01 |
| Cc1ccc(C23CC4CC(CC(C(=O)OCC(=O)NC5CCS(=O)(=O)C5)(C4)C2)C3)cc1 (stereo not shown) | 1.74 |
| CN1CCCc2cc3c(C(F)(F)F)cc(=O)oc3nc21 | 14.3 |
| Cc1ccc(C(=O)N/C(=C/c2cccs2)C(=O)N2CCCCC2)cc1 | 10.6 |
| CC(C)(C)C1CCC(OC(=O)CN2CCCCC2)CC1 (stereo not shown) | 2.3 |
| COC(=O)C1=C(C)N(CCCCCC(=O)O)C(=O)NC1c1ccccc1 (stereo not shown) | 2.67 |
| COc1ccc(C(=O)NCc2ccc3c(c2)OCO3)c(OC)c1 | 13.6 |
